The panel holds about 83,000 compounds, 20% with a hit somewhere; the sample as a whole holds those more often.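 Testing used 96-well plates and a 48-hour single-concentration exposure. Example: -40 means 40% of the starting cells died.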 Unmarked numbers belong to inactive results. Active and inactive are the calls of the source. How the source made its calls: active means growth percent below 10; inactive means the rest.

The record followed here is PubChem BioAssay (NCI).

What all share (experiment): NCI-60 one-dose screen, 48 h (100 = growth as untreated, 0 = no growth, -100 = all killed)
Details in all cases: 10 µM unless noted

Experiment [1] has as its system SR leukemia.
The subject of experiment [2] is RPMI-8226 leukemia.
Experiment [3] has as its system OVCAR-8 ovarian.
Experiment [4] concerns OVCAR-5 ovarian.
In experiment [5] the test system is OVCAR-4 ovarian.
Experiment [6] relates to SK-OV-3 ovarian.
For experiment [7], the system named is IGROV1 ovarian.
Experiment [8] has as its system OVCAR-3 ovarian.
Experiment [9] concerns HS 578T breast.
In experiment [10] the test system is NCI/ADR-RES ovarian.

As to `O=C1c2cccc(NCCN=Cc3cc(O)ccc3O)c2C(=O)c2c(NCCN=Cc3cc(O)ccc3O)cccc21`, the growth in experiment [1] is 40.4%; in [2], -60.1% (active); in experiment [3], 7.56% (active); in experiment [4], -28.1% (active); in [5], -47% (active); in [6], 73.4%. In addition, the growth in experiment [7] is -6.03% (active); in experiment [8], -48.8% (active); in experiment [9], -37.6% (active); in experiment [10], 42.9%.
Regarding `Oc1ccc(CCn2c(O)c(/C=C3\CN=c4ccccc4=N3)sc2=S)cc1`, the growth in experiment [1] was 20.9%; in experiment [2], 33.8%; in [3], 86.8%; in experiment [4], 95.6%; in experiment [5], 80.5%; in experiment [6], 79.5%. Moreover, the growth in experiment [7] is 39.9%; in [8], 44.7%; in experiment [9], 68.5%; in experiment [10] it was 65.7%.
As for `O=C1/C(=C/c2ccc(Cl)cc2)COc2ccc(O)cc21`, the growth is 5.45% (active) in experiment [1]; -31.8% (active) in experiment [2]; 77.8% in experiment [3]; 88.7% in experiment [4]; 84% in [5]; 132% in [6]. Besides, the growth is 78.6% in experiment [7], 75.5% in experiment [8], 83.1% in [9] and 88.7% in [10].
On to `COC(=O)/C=C1/SC(=Nc2ccc(C)cc2)N(CCc2c[nH]c3ccc(O)cc23)C1=O`, for which the growth in [1] was -27.4% (active); in [2] it was 1.84% (active); in experiment [3], 29.4%; in [4] it was 108%; in [5], 51.1%; in [6], 98.4%. For the same compound, the growth was 27.5% in [7], 32.7% in experiment [8], 55.1% in experiment [9] and 50% in experiment [10].
Consider `Brc1ccc(-n2cc(-c3nn[nH]n3)c(-c3cccs3)n2)cc1`, for which the growth is 110% in [1]; 99.3% in [2]; 98.8% in experiment [3]; 100% in experiment [4]; 100% in [5]; 93.5% in experiment [6]. Moreover, the growth in experiment [7] is 93.2%; in experiment [8], 105%; in experiment [9], 96.3%; in experiment [10] it was 107%.
Regarding `O=C(CCCCC1CCSS1)Nc1ncnc2n[nH]c(-c3ccc(Oc4ccccc4)cc3)c12` (stereo not given), the growth was 32.9% in experiment [1]; 85.4% in experiment [2]; 100% in experiment [3]; 101% in [4]; 108% in experiment [5]; 123% in experiment [6]. Also, the growth in [7] is 93.5%; in experiment [8], 116%; in experiment [9], 117%; in experiment [10], 89%.
On to `O=C(/C=C/c1cn(-c2ccccc2)nc1-c1ccc([N+](=O)[O-])cc1)c1ccc(Cl)cc1`, for which the growth was -22.6% (active) in [1]; 38.3% in [2]; 38.1% in experiment [3]; 34.2% in experiment [4]; -21.8% (active) in [5]; 66.5% in experiment [6]. Also, the growth in experiment [7] is 48%; in experiment [8] it was 10.6%; in [9], -12% (active); in [10], 41.1%.
Take `CN1C(=O)/C(=C/c2ccc(C(=O)Nc3ncc(Cc4ccc(Cl)cc4)s3)cc2)SC1=S`: the growth in experiment [1] was 43.2%; in experiment [2], 61.3%; in experiment [3], 60.4%; in [4], 58.1%; in experiment [5], 54.9%; in experiment [6], 58%. Moreover, the growth was 44.4% in experiment [7], 27.2% in [8], 42% in experiment [9] and 37.5% in experiment [10].
Regarding `CCCCN[C@H]1CC[C@@]2(C)[C@@H](CC[C@@]3(C)[C@H]2[C@H](O)C[C@H]2/C(=C(\CCC=C(C)C)C(=O)OC)[C@@H](OC(C)=O)C[C@@]23C)[C@@H]1C`, the growth in [1] is 74.5%; in experiment [2] it was 95.9%; in experiment [3], 102%; in experiment [4] it was 91.4%; in experiment [5] it was 102%; in [6], 104%. Further, the growth is 99.2% in [7], 106% in experiment [8], 87.3% in [9] and 100% in [10].
As for `CN(C)C1CCN(Cc2ccc(NC(=O)c3cncc(C#Cc4cnc(N)c5ncccc45)c3)cc2C(F)(F)F)CC1`, the growth was 1.15% (active) in [1]; 60.9% in experiment [2]; -25.4% (active) in [3]; 123% in experiment [4]; -14.7% (active) in [5]; 103% in experiment [6]. Besides, the growth in experiment [7] is 112%; in experiment [8], 97.9%; in experiment [9], 44.9%; in [10], -63.9% (active).
With `NC(=O)CCC(C(=O)O)N1C(=O)c2ccc(O)cc2C1=O` (stereo not given), the growth in [1] is 139%; in experiment [2] it was 82.1%; in experiment [3] it was 106%; in experiment [4] it was 131%; in experiment [5], 123%; in experiment [6] it was -100% (active). Also, the growth in [7] was 105%; in [8] it was 97.6%; in experiment [9], 107%; in experiment [10], 132%.
As to `CCN(CC)CCCN1C(=O)c2c(c(C)c3c(oc4cc(O)ccc43)c2C)C1=O`, the growth is 8.28% (active) in [1]; -30% (active) in [2]; -39.4% (active) in [3]; -77.2% (active) in experiment [4]; -50.2% (active) in experiment [5]; 105% in experiment [6]. Moreover, the growth is -74.5% (active) in experiment [7], 118% in experiment [8], 101% in experiment [9] and -40.4% (active) in experiment [10].
Consider `CCN1CCN(Cc2cn(CC(=O)Nc3ccc4c(ccn4Cc4ccccc4)c3)nn2)CC1`, for which the growth is 63.5% in experiment [1]; 85% in experiment [2]; 99.7% in experiment [3]; 113% in experiment [4]; 97.4% in [5]; 92.7% in experiment [6]. For the same compound, the growth in experiment [7] was 105%; in experiment [8], 102%; in [9] it was 100%; in experiment [10] it was 108%.
